Screening results (PubChem BioAssay)
This is a sample that favours compounds with a hit; in the whole collection about 1.3% have one here.
EPAC2 antag: qHTS for Antagonist of cAMP-regulated guanine nucleotide exchange factor 2 (EPAC2): primary screen. EPAC2 GEF exchange of Rap1B-BODIPY-GDP, fluorescence. Rap guanine nucleotide exchange factor 4 (Homo sapiens), Q8WZA2. 360,000 compounds, 0.18% hits. Potency, µM (titrated, usually from 114 µM), inactives show top-dose activity, negative = inhibition, actives largely listed as inhibitors; note: % is set by controls: 0 for no effect and ±100 for the full control effect; nearly all actives have a fitted effect of over 45% in size
EPAC2 ag: qHTS for Agonist of cAMP-regulated guanine nucleotide exchange factor 4 (EPAC2): primary screen; EPAC2 activation, biochemical qHTS; response scale: 100% = 6.5 mM cAMP response; Potency, µM (series often up to 154 µM), without a hit: at the top dose activation, actives largely listed as activators; 360,000 compounds, 0.079% hits; AID 720711, 2013; note: nearly all actives have a fitted effect of over 50% in size
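qHTS, titration series. 100 nM EPAC2 / 250 nM Rap1B-BODIPY-GDP / 50 uM GDP; RT; ex 480/em 540 nm, 5-min reads to 30 min. Norm. to 6.5 mM cAMP = activation.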
EPAC1 agonist: qHTS for Agonist of cAMP-regulated guanine nucleotide exchange factor 3 (EPAC1): primary screen. EPAC1 agonist qHTS, biochemical assay; response scale: 100% = response to 6.5 mM cAMP. AID 720707, 2013. Potency, µM (top dose mostly 154 µM), for inactives: at the top dose activation, hits mostly activators. 360,000 compounds, 0.073% hits. Rap guanine nucleotide exchange factor 3 (Homo sapiens), O95398; note: nearly all actives have a fitted effect of over 60% in size
Target sequence (O95398 whole entry, looked up): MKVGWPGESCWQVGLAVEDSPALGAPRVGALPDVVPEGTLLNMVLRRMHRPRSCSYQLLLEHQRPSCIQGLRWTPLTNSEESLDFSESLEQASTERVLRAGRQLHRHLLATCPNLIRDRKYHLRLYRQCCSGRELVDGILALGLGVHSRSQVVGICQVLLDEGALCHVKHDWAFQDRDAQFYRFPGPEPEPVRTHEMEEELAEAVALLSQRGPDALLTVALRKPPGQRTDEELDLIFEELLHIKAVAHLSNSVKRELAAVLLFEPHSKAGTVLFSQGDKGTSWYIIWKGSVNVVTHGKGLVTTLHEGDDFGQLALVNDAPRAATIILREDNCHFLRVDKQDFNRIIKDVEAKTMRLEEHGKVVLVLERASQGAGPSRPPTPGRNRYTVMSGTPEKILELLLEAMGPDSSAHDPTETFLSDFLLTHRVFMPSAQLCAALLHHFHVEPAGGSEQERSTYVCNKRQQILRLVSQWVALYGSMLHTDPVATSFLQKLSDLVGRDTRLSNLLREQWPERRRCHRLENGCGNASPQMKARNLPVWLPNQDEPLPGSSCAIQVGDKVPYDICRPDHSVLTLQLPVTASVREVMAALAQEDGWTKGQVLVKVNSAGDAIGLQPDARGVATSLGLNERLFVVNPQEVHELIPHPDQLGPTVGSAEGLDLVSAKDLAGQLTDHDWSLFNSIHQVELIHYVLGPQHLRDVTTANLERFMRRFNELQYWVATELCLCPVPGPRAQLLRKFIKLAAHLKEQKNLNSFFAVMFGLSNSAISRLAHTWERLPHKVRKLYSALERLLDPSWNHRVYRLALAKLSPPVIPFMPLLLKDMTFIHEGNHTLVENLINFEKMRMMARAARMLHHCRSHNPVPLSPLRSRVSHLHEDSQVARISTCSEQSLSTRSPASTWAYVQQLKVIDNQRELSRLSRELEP
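Fluorescent GDP-exchange assay: 100 nM EPAC1 with 250 nM Rap1B preloaded with BODIPY-GDP and 50 uM GDP; compounds tested as concentration series, 5 min at room temperature, then read every 5 min for 30 min (ex 480/em 540 nm); normalized to 6.5 mM cAMP.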
EPAC1 antag: qHTS for Antagonist of cAMP-regulated guanine nucleotide exchange factor 3 (EPAC1): primary screen; EPAC1 GEF assay, Rap1b-BODIPY-GDP exchange fluorescence; Potency, µM (highest dose often 115 µM), for inactives: top-dose activity change, negative = inhibition, hits mostly inhibitors; Rap guanine nucleotide exchange factor 3 (Homo sapiens), O95398; 360,000 compounds, 0.14% hits;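 note: plate controls were vehicle for no effect and positive control for full effect; nearly all actives have a fitted effect of over 50% in size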
USP1 inh: Inhibitors of USP1/UAF1: Primary Screen | Ubiquitin carboxyl-terminal hydrolase 1 (Homo sapiens), O94782 | recombinant USP1/UAF1, Ub-Rhodamine cleavage fluorescence | Potency, µM (highest dose often 57.1 µM), inactives show at the top dose activity change, negative = inhibition, hits mostly inhibitors | 390,000 compounds, 0.23% hits; note: % is set by controls: 0 for no effect and ±100 for the full control effect; nearly all actives have a fitted effect of over 60% in size
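1 nM enzyme complex + cpd, 15 min RT; start with Ub-Rho 150nM final; kinetic fluorescence ex 480/em 540, 6 reads q60 s. Buffer 50mM HEPES pH 7.8, 0.5mM EDTA, 0.1 mg/ml BSA, 1mM TCEP, 0.01% Tween-20.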
ALOX12 inh: Primary qHTS assay for inhibitors of human arachidonate 12S-lipoxygenase (ALOX12): Round 2; Polyunsaturated fatty acid lipoxygenase ALOX12 (Homo sapiens), P18054; 580,000 compounds, 1.1% hits; Potency, µM (titrated, usually from 108 µM), for inactives: top-dose activity change, negative = inhibition, hits mostly inhibitors; purified 12hLO, xylenol orange hydroperoxide absorbance; note: % is set by controls: 0 for no effect and ±100 for the full control effect
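Hydroperoxide product was detected by ferrous iron/xylenol orange as the 573 to 405 nm absorbance ratio. Arachidonic acid at 40 uM (final) was turned over for 30 min at room temperature by 150 nM human 12hLO, pH 7.0 Hepes buffer, after 15 min compound preincubation.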
Starred values were filed as active, the others as inactive; i = inactive; u = inconclusive; x = not tested or not shown; ! = not active in a repeat; [ ] = another dose, or the depositor's remark. Calls come from the whole dose curve; as a rule, active = well fitted curve in the direction sought with a large enough effect; inconclusive = small, poorly fitted or top-dose-only effect, or another doubt; inactive = no such curve, though single readings can be large; an effect the other way counts as inactive or inconclusive. Potency is the fitted concentration of half-maximal effect.

SMILES	EPAC2 antag	EPAC2 ag	EPAC1 agonist	EPAC1 antag	USP1 inh	ALOX12 inh
CCOc1ccccc1NC(=O)c1cc(-c2ccco2)nc2ccccc12	x	x	x	x	x	11.2µM*
Cc1ccccc1-c1nc(-c2ccccn2)no1	11.5%	9.8%	-5.1%	0.3%	-15.2%	-11.9%
CCCCCC(=O)N1C[C@@H](O)[C@H](n2cc(COC(=O)c3ccccc3)nn2)C[C@@H]1c1ccc(C)cc1	1.8%	2.3%	-7.7%	-15.1%	-10.7%	u
Fc1cccc(-c2nc(COc3ccc(Br)cc3F)co2)c1	x	x	x	x	x	31.6µM*
COc1ccc2c(C(F)(F)F)cc(=S)[nH]c2c1	x	x	x	x	x	35.5µM*
COc1ccc(N2CCN(CC(O)COc3ccc(C(C)C)c(C)c3)CC2)cc1 (centres undefined)	x	x	x	x	-18.9%	15.8µM*
O=C(CC1C(=O)NCCN1Cc1cccc(Oc2ccccc2)c1)NCc1ccco1 (centres undefined)	x	x	x	x	x	-2.0%
CC(=O)Nc1ccc2nc(SCC(=O)O)sc2c1	-4.0%	-6.5%	3.8%	3.2%	-8.4%	150.2%
COc1ccc(OCC(O)CN2CCN(c3ccc(OC)cc3)CC2)cc1 (centres undefined)	6.7%	-1.8%	0.0%	2.5%	-21.9%	u
CC1(C)CC(Nc2nccc(-c3cnn(-c4ccccc4)c3)n2)CC(C)(C)N1	x	x	x	x	x	47.4%
O=S(=O)(Nc1nc(-c2sccc2Cl)cs1)c1cc(Cl)ccc1Cl	50.1µM*	-24.3%	-11.9%	79.4µM*	u	x
CCn1c(-c2cc(-c3cc(OC)ccc3OC)nc3ccccc23)n[nH]c1=S	-2.5%	0.6%	-4.2%	7.6%	-12.4%	20µM*
O=C(Nc1nc2ccccc2[nH]1)c1cccc(S(=O)(=O)N2CCc3ccccc32)c1	x	x	x	x	x	2.6%
COc1cc2ccccc2cc1C(=O)Nc1nnn(C)n1	x	x	x	x	x	26.0%
S=c1[nH]c2cc(Cl)ccc2s1	0.9%	6.0%	1.7%	10.1%	u	44.7µM*!
CN(C)S(=O)(=O)c1ccc(-c2nc(C#N)c(N3CCCCCC3)o2)cc1	x	x	x	x	x	-10.8%
COc1ccc(C(OCC(O)CNCCc2ccc(S(N)(=O)=O)cc2)c2ccc(OC)cc2)cc1 (centres undefined)	-9.0%	8.5%	8.1%	-2.8%	-17.5%	0.0%
Clc1cccc(-c2nc3ccccn3c2Nc2ccc3c(c2)OCCO3)c1	x	x	x	x	-17.0%	6.31µM*
C#CCOCCOCCOCCNc1nc(N2CCN(C(=O)Cn3cc(CCCN=C(N)N)nn3)CC2)nc(N2CCN(C(=O)[C@H](CCCCN)n3cc(CC(C)O)nn3)CC2)n1 (some centres undefined)	6.1%	4.1%	-3.2%	-4.3%	-26.1%	u
CC(C)(C)c1ccc(-c2cc(C[C@H]3CNCC[C@H]3CC(=O)NC3CCCCC3)no2)cc1	x	x	x	x	x	31.6µM*
CC(c1cccc2ccccc12)N(C(=O)c1cccs1)C1CC1 (centres undefined)	x	x	x	x	x	-3.6%
C#CCOCCOCCOCCNc1nc(N2CCN(C(=O)CCCCCCCCCCNC(=O)[C@@H](CCSC)n3cc(CCO)nn3)CC2)nc(N2CCN(C(=O)CCCCCCCCCCNC(=O)[C@H]([C@@H](C)CC)n3cc(CCCCCN)nn3)CC2)n1	u	u	u	44.7µM*	u	x
CCCC(C(=O)Nc1c(C)cccc1C)N1C(=O)C(=O)c2ccccc21 (centres undefined)	x	x	x	x	x	6.31µM*
O=[N+]([O-])c1ccccc1-c1ccc(C(=S)N2CCCCC2)o1	-1.8%	14.3%	4.6%	-5.4%	-24.8%	0.0%
Cc1cccc(C(=O)NC(=S)Nc2ccccc2C(F)(F)F)c1	-12.6%	3.4%	6.3%	-10.3%	-9.3%	15.8µM*
Cc1ccc(NC(=O)CN2C(=O)S/C(=C/c3ccc(O)c([N+](=O)[O-])c3)C2=O)cc1C	u	-12.2%	0.7%	44.7µM*	-12.1%	-27.5%
O=C1NC2=C(CCc3ccccc32)C(c2ccc(Br)cc2)N1 (centres undefined)	-7.2%	0.2%	0.1%	-3.1%	-7.1%	u
OCc1cccc(Nc2ncnc3ccccc23)c1	x	x	x	x	x	-3.2%
